This excerpt belongs to a sample that is enriched for hits.
FH mod = Identification of activators of human fumarate hydratase by quantitative high-throughput screening; Fumarate hydratase, mitochondrial (Homo sapiens), P07954; AID 1347055, 2019; FH coupled MDH/diaphorase resazurin fluorescence, 15 min; Potency, µM (series often up to 79.9 µM), hits mostly inhibitors; hit rate 0.22% among 54,000; note: the screen sought activators but most active calls are inhibition curves; nearly all actives have a fitted effect of over 45% in size
TSG101-PTAP inh = blocks PTAP binding to human TSG101, validation | Q99816 | Fluorescence polarization, FITC-PTAP peptide/Tsg101, 20 min | Potency, µM (highest dose often 115 µM), most hits filed as inhibitors | 44,000 tested, under 10 active | AID 1347069
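Read-out is FITC fluorescence polarization. Compounds were added to Tsg101 binding domain (10 uM final), then FITC-PTAP peptide (50 nM final), 20 min at r.t. Total S+P intensity flags fluorescent compounds.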
B2AR arrestin ag = agonists recruiting beta-arrestin to human beta2-adrenergic receptor | 44,000 tested, under 10 active | Potency, µM (top dose mostly 46.1 µM), most hits filed as activators | P07550 | HTLA Tango cells, beta-arrestin recruitment, luciferase luminescence, 18 h | AID 1347077
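Tango cells expressing recombinant beta2-AR and beta-arrestin were treated with compounds (up to 46 microM titration) in DMEM with 1% FBS for 18 hr at 37 degrees C. Beta-arrestin recruitment drove tTA-dependent luciferase, read by luminescence; curves were fitted and classed.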
NTMT1 inh = NTMT1 methyltransferase inhibition | hit rate 2.5% among 59,000 | Q9BV86 | NTMT1 MTase-Glo SAH luminescence, purified enzyme | Potency, µM (top dose mostly 114 µM), actives largely listed as inhibitors; note: nearly all actives have a fitted effect of over 65% in size
GALK inhibitor = inhibitors of human galactokinase (GALK) | P51570 | recombinant GALK, Kinase-Glo ATP luminescence, 1 h | Potency, µM (series often up to 57.5 µM), usual class: inhibitors | 44,000 tested, under 10 active
Target sequence (P51570 whole entry, looked up): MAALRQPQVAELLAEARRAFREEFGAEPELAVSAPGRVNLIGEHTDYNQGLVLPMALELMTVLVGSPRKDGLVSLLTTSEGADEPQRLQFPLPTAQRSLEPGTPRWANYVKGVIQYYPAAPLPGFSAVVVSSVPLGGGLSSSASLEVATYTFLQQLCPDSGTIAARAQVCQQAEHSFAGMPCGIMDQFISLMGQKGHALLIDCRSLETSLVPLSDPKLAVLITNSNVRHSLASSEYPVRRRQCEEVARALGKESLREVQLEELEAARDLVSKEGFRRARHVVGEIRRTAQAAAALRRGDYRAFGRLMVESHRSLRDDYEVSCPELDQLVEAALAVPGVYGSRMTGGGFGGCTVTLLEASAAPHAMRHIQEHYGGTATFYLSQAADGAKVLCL
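Human GALK (5 nM) was incubated with 35 uM ATP and 100 uM galactose in 20 mM HEPES pH 8.0 with MgCl2, NaCl, DTT and BSA for 1 h at room temperature. Remaining ATP was measured by Kinase-Glo Plus luminescence.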
A number is an active result; i = inactive; ? = inconclusive; nt = not tested or not shown; ! = not confirmed by another sample; [ ] = another dose, or the depositor's remark. Calls come from the whole dose curve; as a rule, active = well fitted curve in the direction sought with a large enough effect; inconclusive = small, poorly fitted or top-dose-only effect, or another doubt; inactive = no such curve, though single readings can be large; an effect the other way counts as inactive or inconclusive.

SMILES | FH mod | TSG101-PTAP inh | B2AR arrestin ag | NTMT1 inh | GALK inhibitor
CCN(CC)CCCC(C)Nc1c2ccc(Cl)cc2nc2ccc(OC)cc12 (stereo not given) | i | nt | nt | 44.7µM! | nt
Cc1cc2nc3ccc(=[N+](C)C)cc-3sc2cc1N | ? | nt | nt | 22.4µM | nt
CN(C)c1ccc(C(=C2C=CC(=[N+](C)C)C=C2)c2ccccc2)cc1 | ? | nt | nt | 22.4µM | nt
COc1ccc(C2CC(=O)N3CN(C4CCCCC4)CSC3=C2C#N)c(OC)c1 (stereo not given) | i | i | i | 15.8µM | i
O=C(Nc1nccs1)C(c1cc(F)ccc1O)N1Cc2ccccc2C1=O (stereo not given) | nt | nt | nt | i | nt
c1ccc(CN(CC2=NCCN2)c2ccccc2)cc1 | i | nt | nt | i | nt
Cc1cnc(-c2ccccc2N(C)C)nc1NCc1ccc(-c2cccnc2)cc1 | nt | nt | nt | i | nt
CC(C)(C)c1ccc(-n2cnc3cc(C(=O)N4CCCCC4)ccc32)cc1 | nt | nt | nt | i | nt
CCCc1ccc(OCC(=O)Nc2sc3c(c2C(=O)OC)CCCCC3)cc1 | i | i | i | 89µM | i
COc1ccc(C2CC(=O)c3c([nH]c(C(=O)OC4CCCCCC4)c3C)C2)cc1OC (stereo not given) | i | i | i | 89.1µM | i
CC(=O)c1ccc(NC(=O)c2cnn3c(C)cc(C)nc23)cc1 | nt | nt | nt | i | nt
COc1ccc(-c2cc(=O)c3c(O)cc(O)cc3o2)cc1O | 24µM | nt | nt | ? | nt
Cc1ccc(NS(=O)(=O)c2ccc3c(c2)C2C=CCC2C(c2ccc(C(=O)O)cc2)N3)cc1C (stereo not given) | nt | nt | nt | 25µM | nt
Cc1cc(C)nc(NCc2ccc(O)c3ncccc23)c1 | nt | nt | nt | i | nt
Cc1ccc(-n2ncc3c(Nc4ccc(Oc5ccccc5)cc4)ncnc32)cc1 | ? | i | i | i | i
COc1ccccc1[C@@H]1C2=C(CC(C)(C)CC2=O)Nc2n[nH]c(C(F)(F)F)c21 | i | nt | nt | ? | nt
O=c1ccc2ccc(O)c(O)c2o1 | ? | nt | nt | i | nt
COc1ccc(C2Nc3ccccc3C(=O)N2Cc2ccccc2OC)cc1COc1c(C)cc(NC(C)=O)cc1C (stereo not given) | nt | nt | nt | i | nt
Cc1ccc(-c2nc3ccccc3[nH]2)cc1NC(=O)c1ccc(-c2cccc(Cl)c2)o1 | nt | nt | nt | i | nt
Cn1ccc2cc3c(cc21)CCN3C(=O)Nc1cccnc1 | ? | nt | nt | 79.4µM! | nt
CCCCCCCC(=O)[O-].CCCCCCCC(=O)[O-].[Zn+2] | i | nt | nt | 20µM | nt
Cc1ccccc1N1CCN(S(=O)(=O)C[C@]23CC[C@H](C[C@@H]2NC(=O)[C@@H](N)CCS(C)(=O)=O)C3(C)C)CC1 | i | nt | nt | ? | nt
COc1ccc(-c2cc(C(C)=O)c(C)n2CCC(=O)Nc2cc(Cl)ccc2C)cc1 | i | i | i | 89.1µM | i
C[N+](C)(C)CCOP(=O)(O)OP(=O)([O-])OC[C@H]1O[C@@H](n2ccc(N)nc2=O)[C@H](O)C1O (stereo not given in full) | i | nt | nt | nt | nt
C[C@@H]1O[C@@H](O[C@H]2[C@H](OC(=O)[C@]34CCC(C)(C)C[C@H]3C3=CCC5[C@@]6(C)C[C@H](O)[C@H](O[C@@H]7O[C@H](CO)[C@@H](O[C@@H]8O[C@H](CO)[C@@H](O)[C@H](O)[C@H]8O)[C@H](O)[C@H]7O)[C@@](C)(CO)C6[C@H](O)C[C@@]5(C)[C@]3(C)C[C@H]4O)OC[C@H](O)[C@@H]2O)[C@H](O)[C@H](O)[C@H]1O[C@@H]1OC[C@@H](O)[C@H](O[C@@H]2OC[C@](O)(CO)[C@H]2O)[C@H]1O (stereo not given in full) | i[13.5 µM] | nt | nt | ? | nt
SMILES | FH mod | TSG101-PTAP inh | B2AR arrestin ag | NTMT1 inh | GALK inhibitor
CN1CCN(CCCNc2ncc(Cl)c(-c3cc4c(C(=O)NC5CC5)cccc4s3)n2)CC1 | i | nt | nt | 79.4µM | nt
CCN1CCc2c(sc(NC(=O)CSc3ccccc3)c2-c2nc3ccccc3s2)C1 | i | 40µM | i | i | i
COc1ccc(C(=O)Nc2nnc(-c3ccco3)o2)cc1 | nt | nt | nt | i | nt
Cc1ccc(C(=O)Nc2ccc(S(=O)(=O)O)c3cc(S(=O)(=O)O)cc(S(=O)(=O)O)c23)cc1NC(=O)c1cccc(NC(=O)Nc2cccc(C(=O)Nc3cc(C(=O)Nc4ccc(S(=O)(=O)O)c5cc(S(=O)(=O)O)cc(S(=O)(=O)O)c45)ccc3C)c2)c1 | 14.1µM | nt | nt | i | nt
CN(C)c1ccc(Nc2c3ccc(NC(=O)CCN4CCCC4)cc3nc3cc(NC(=O)CCN4CCCC4)ccc23)cc1 | i | nt | nt | 6.31µM | nt
COc1cc(OC)cc(-c2nc3nc(C)c(CCC(=O)Nc4ccc(F)cc4F)c(C)n3n2)c1 | i | i | i | 89.1µM | i
COc1ccccc1N1CCN(S(=O)(=O)c2ccc(-c3ccno3)cc2OC)CC1 | i | i | i | 89.1µM | i
CCN1/C(=C/C=C/c2sc3ccccc3[n+]2CC)Sc2ccccc21 | i | nt | nt | 17.8µM | nt
COc1cc(-c2ccno2)ccc1S(=O)(=O)N1CCN(c2ccccc2)CC1 | i | i | i | i | i

Screening data as filed in PubChem.
